The panel holds about 79,000 compounds, 15% with a hit somewhere; the sample as a whole holds those more often. Activity calls are given as the source filed them. No stated cut-off is given here; in the data, active means growth inhibition above about 70%; inactive means the rest.
Assays:
[1] = NCI Yeast Anticancer Drug Screen. Data for the rad50 strain (AID 155);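 further: 0% = growth of vehicle-only cultures of the same strain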; settings: S. cerevisiae rad50 strain growth inhibition, hits give high values
Summary of the method: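 A DNA repair-deficient yeast mutant serves as the test organism; compound-induced growth inhibition is calculated against vehicle-treated cells.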

[2] = NCI Yeast Anticancer Drug Screen. Data for the mec2-1 strain (AID 157); settings: S. cerevisiae mec2-1 strain, hits give high values
Summary of the method: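 Using mec2-1 yeast: add compound, measure growth, express inhibition versus vehicle-treated cultures.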

[3] = NCI Yeast Anticancer Drug Screen. Data for the sgs1 mgt1 strain (AID 161);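 further: 0% = growth of cultures given vehicle only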; settings: S. cerevisiae sgs1 mgt1 strain, hits give high values
Summary of the method: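 Percent growth inhibition was derived by comparing compound-exposed mutant yeast with vehicle-exposed cultures. The strain carries alterations in DNA damage repair.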

[4] = NCI Yeast Anticancer Drug Screen. Data for the cln2 rad14 strain (AID 165);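 further: 0% = growth equal to vehicle treated cultures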; settings: S. cerevisiae cln2 rad14 strain, hits give high values
Summary of the method: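 Yeast strain cln2 rad14, bearing defects in cell cycle control and DNA repair, serves as the test system; values reflect growth inhibition compared with vehicle.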

[5] = NCI Yeast Anticancer Drug Screen. Data for the bub3 strain (AID 167); settings: S. cerevisiae bub3 mutant strain, hits give high values
Summary of the method: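 Inhibition values come from growth of compound-treated mutant yeast normalised to vehicle-treated controls.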

[6] = NCI Yeast Anticancer Drug Screen. Data for the mlh1 rad18 strain (AID 175); settings: S. cerevisiae mlh1 rad18 strain growth inhibition, hits give high values
Summary of the method: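 Steps: expose repair-defective yeast to compound; measure growth; express inhibition against vehicle-treated controls.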

[7] = at 5.0 µM (retest, dose inferred, filed as 0.5)
[8] = at 50.0 µM (retest, dose inferred, filed as 5.0)

Measured: growth inhibition

COc1ccccc1NC(=O)C1=C(C)NC(C)=C(C(=O)Nc2ccccc2OC)C1c1ccccc1[N+](=O)[O-]
inactive: [1]; [7] 13% | [1]; [8] 13% | [1]; at 50.0 µM 68% | [2]; [7] 4% | [2]; [8] 4% | [2]; at 50.0 µM 69.1% | [3]; [7] 2% | [3]; [8] 2% | [3]; at 50.0 µM 60.9% | [4]; [7] 0% | [4]; [8] 0% | [4]; at 50.0 µM 12% | [5]; [7] 5% | [5]; [8] 5% | [5]; at 50.0 µM 65.7% | [6]; [7] 13% | [6]; [8] 13% | [6]; at 50.0 µM 48.4%

CCCCCCCCNc1ncnc2c1cnn2C
active: [2]; [8] 83% | [3]; [8] 85% | [4]; at 50.0 µM 98.8% | [5]; [8] 87% | [5]; at 50.0 µM 97.8% | [6]; [8] 86%
inactive: [1]; [7] -2% | [1]; [8] 69% | [1]; at 50.0 µM 48.6% | [2]; [7] 4% | [2]; at 50.0 µM 43% | [3]; [7] -2% | [3]; at 50.0 µM 54.8% | [4]; [7] -9% | [4]; [8] 61% | [5]; [7] 1% | [6]; [7] 18% | [6]; at 50.0 µM 49.9%

COC(=O)c1c(C)cccc1C1CN=NC12Cc1ccc(C)c(C)c1C2=O (stereo not drawn)
inactive: [1]; [7] 2% | [1]; [8] 31% | [1]; at 50.0 µM 61% | [2]; [7] 0% | [2]; [8] 47% | [2]; at 50.0 µM 43.2% | [3]; [7] 13% | [3]; [8] 56% | [3]; at 50.0 µM 68.5% | [4]; [7] 1% | [4]; [8] 44% | [4]; at 50.0 µM 54.1% | [5]; [7] 8% | [6]; [7] -1% | [6]; [8] 57%
active: [5]; [8] 81% | [5]; at 50.0 µM 78.7% | [6]; at 50.0 µM 72.8%

CC(C)(C)c1cc(C(=O)[O-])c([OH2+])c(C(C)(C)C)c1.CC(C)(C)c1cc(C(=O)[O-])c([OH2+])c(C(C)(C)C)c1.[Mn+2]
active: [1]; at 50.0 µM 99% | [2]; at 50.0 µM 98.8% | [3]; at 50.0 µM 98.5% | [4]; [8] 78% | [4]; at 50.0 µM 97% | [5]; at 50.0 µM 97% | [6]; [8] 71% | [6]; at 50.0 µM 98.2%
inactive: [1]; [7] 22% | [1]; [8] 59% | [2]; [7] 27% | [2]; [8] 60% | [3]; [7] 21% | [3]; [8] 42% | [4]; [7] 42% | [5]; [7] 21% | [5]; [8] 49% | [6]; [7] 28%

O=C(C(=S)c1ccccc1)N(Cc1ccccc1)Cc1ccccc1
active: [1]; at 50.0 µM 79.3% | [2]; at 50.0 µM 88.9% | [3]; at 50.0 µM 95.9% | [5]; at 50.0 µM 93.8% | [6]; at 50.0 µM 94.4%
inactive: [1]; [7] -2% | [1]; [8] 44% | [2]; [7] 1% | [2]; [8] 25% | [3]; [7] 0% | [3]; [8] 48% | [4]; [7] 0% | [4]; [8] 27% | [4]; at 50.0 µM 59.4% | [5]; [7] 4% | [5]; [8] 41% | [6]; [7] 2% | [6]; [8] 50%

O=C1C(CN2CCCC2)C(O)=C(c2ccccc2)N1c1ccccc1 (stereo not drawn)
inactive: [1]; [7] 5% | [1]; [8] 4% | [1]; at 50.0 µM 52.2% | [2]; [7] 1% | [2]; [8] 9% | [2]; at 50.0 µM 14.8% | [3]; [7] 1% | [3]; [8] 2% | [4]; [7] -3% | [4]; [8] 1% | [4]; at 50.0 µM 18.6% | [5]; [7] -6% | [5]; [8] 1% | [5]; at 50.0 µM 30.1% | [6]; [7] 0% | [6]; [8] 1% | [6]; at 50.0 µM 43.1%
active: [3]; at 50.0 µM 75.5%

Source: PubChem BioAssay (NCI)
